Compounds with a hit are over-represented: about 1.4% of the library has one in this group of screens.
PrP UTR inh – inhibition of PrP 5' UTR reporter expression. cell-based PrP 5' UTR mRNA reporter, plate reader. inhibition, % (no concentration beside the values). 0.35% of 340,000 active; in the data active = inhibition above about 52%; also: 0 = median of the neutral control wells
SSB-PriA inh – inhibitors of Klebsiella pneumoniae PriA binding to SSB C-terminal tail, primary screen, biochemical, AlphaScreen | PriA–SSB C-terminal tail interaction (Klebsiella pneumoniae) | AlphaScreen SSBct-PriA binding, biotinylated peptide | inhibition, % at 33 µM | 0.6% of 430,000 active | AID 1272365, 2023; in the data active = inhibition mostly above about 37%, no sharp cut-off; inactive = mostly below about 20%;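 also: plate controls were negative control peptide for no effect and reference peptide for full effect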
PrPC surface inh – inhibitors of human cell surface prion protein PrPC, primary screen, cell-based, TR-FRET. 0.43% of 370,000 active. TR-FRET read-out. Major prion protein (Homo sapiens), P04156. inhibition, % at 13.8 µM; in the data active = inhibition above about 24%; also: 0% = median of the test wells and 100% = reference compound wells
BH1578 lux ind – inducers of Vibrio cholerae quorum light production without autoinducers, primary screen, BH1578 luxS cqsA deficient, single point. V. cholerae BH1578 lux reporter, luminescence, 6 h. activation, % at 18.7 µM. 0.16% of 350,000 active; in the data active = activation mostly above about 9.7%, no sharp cut-off
FadD28 FP inh – inhibitors of FadD28 bisubstrate probe binding, primary screen, biochemical, fluorescence polarization, single point; Mycobacterium tuberculosis FadD28 fatty-acid-AMP ligase; inhibition, % at 12.5 µM; 0.22% of 360,000 active; AID 588549, 2011; in the data active = inhibition above about 8.5%, passing the limit was not always enough
PrPC TRFRET cf – confirmation of inhibitors of cell surface human prion protein, confirmation, cell-based, TR-FRET | shares compounds with PrPC surface inh | cell surface PrPC level | inhibition, % at 13.8 µM | 65% of 1,500 active; in the data active = inhibition above about 25%
LD9 cytotox – cytotoxicity in LD9 cells, cytotoxicity control for cell surface PrPc inhibitor project, cell-based, luminescence, high throughput; shares compounds with PrPC surface inh; inhibition, % at 13.8 µM; luminescence viability; 29% of 1,500 active; in the data active = inhibition above about 9.5%
An asterisk follows results filed as active; i = inactive; ? = inconclusive; / = not tested or not shown; ! = not active in a repeat.

SMILES | PrP UTR inh | SSB-PriA inh | PrPC surface inh | BH1578 lux ind | FadD28 FP inh | PrPC TRFRET cf | LD9 cytotox
COc1ccc(N2CC(O)=C(c3nc4ccccc4s3)C2=N)cc1 | -25.8 | -10.8 | 21.3 | -0.7 | -0.5 | / | /
CCc1cccc2c(C(=O)CN3C(=O)N(C)C4(CCCCC4)C3=O)c[nH]c12 | -25.7 | 6.4 | -3.3 | -0.7 | ? | / | /
COc1ccc(OCC(O)Cn2cnc(-c3ccc(Br)cc3)c2)cc1 (stereo unspecified) | -20.3 | 11.2 | -3.3 | -0.3 | -7.0 | / | /
CC(C)(C)c1ccc(OCCC(=O)Nc2cccc(S(=O)(=O)N3CCCCC3)c2)cc1 | -0.4 | -7.1 | 24.5* | 3.3 | -0.7 | 19.8 | -0.6
O=C(Cc1csc(SCc2ccc(Br)cc2)n1)NCC1CCCO1 (stereo unspecified) | / | -4.0 | / | / | / | / | /
CC(CNC(=O)c1cc(COc2ccc3ncccc3c2)on1)c1ccccc1 (stereo unspecified) | -21.4 | -7.7 | 24.7* | / | -1.8 | 21.8 | 17.0*
N#CCC(N)=C(C#N)C#N | -21.0 | -2.6 | 61.3* | 0.2 | 1.8 | 18.2 | -3.1
Cc1nn(-c2ccccc2)c(Cl)c1C1C(C#N)=C(N)Oc2c1c(=O)oc1ccccc21 (stereo unspecified) | -16.7 | -3.0 | 35.6* | -0.7 | -2.7 | 10.2 | 2.6
COc1ccc(Br)cc1Cn1nnc(C(=O)Nc2ccc3c(c2)OCCO3)c1N | -29.7 | 2.3 | 25.0* | 2.0 | 0.3 | 17.7 | -0.3
CCOc1ccc(/C(O)=C2\C(=O)C(=O)N(c3cc(C)on3)C2c2ccccc2OC)cc1 (stereo unspecified) | -14.8 | / | 34.7* | -0.3 | -0.2 | 55.1* | 0.2
O=C(NN=Cc1ccc(O)cc1)c1cc(-c2ccc(Cl)cc2)n[nH]1 | / | / | 26.3* | / | / | 32.1* | 4.2
CCOc1ccc(NC(=O)Nc2cccn(Cc3ccccc3)c2=O)cc1 | -26.3 | -3.3 | 29.8* | -0.3 | -1.4 | 15.4 | -7.4
Fc1cccc(Cc2c(-c3ccco3)nc3ccc(Cl)cn23)c1 | / | / | / | / | -5.8 | / | /
Oc1ccc(-c2cnc3c(Nc4cccc(OC(F)(F)C(F)F)c4)nccn23)cc1 | / | / | 25.5* | 0.9 | -0.1 | 24.5* | -2.8
Nc1ncc(Br)c2ncccc12 | / | 10.0 | / | / | / | / | /
O=c1c2cn[nH]c2[nH]c(=S)n1-c1cccc2ccccc12 | -22.9 | -6.9 | 40.0* | i | -1.0 | 45.9* | -6.1
O=C(NCC[C@H](O)c1ccoc1)NC1CCCC1 | / | -10.0 | / | / | / | / | /
CC(=O)NCCC(=O)NCC1(N(C)Cc2ccccc2)Cc2ccccc2C1 | -49.8 | -14.8 | 1.7 | i | -3.6 | / | /
Cc1ccc(S(=O)(=O)Nc2ccc(NC(=O)Nc3cccc(C(F)(F)F)c3)cc2)cc1 | -30.8 | 3.4 | 13.4 | -0.2 | -3.4 | / | /
Cc1cc2ccccc2n1CCNC(=O)C1CCCCC1 | -21.1 | 29.8 | 36.2* | 1.0 | 0.7 | 10.9 | -1.8
N#Cc1c(-c2ccccc2)nc(SCC(=O)Nc2ccccc2)[nH]c1=O | -11.3 | -21.2 | 27.7* | -0.1 | -4.1 | 39.4* | -5.0
COc1ccc2ccccc2c1/C=N/NC(=O)c1cccc([N+](=O)[O-])c1 | -22.6 | / | 26.2* | -0.4 | -2.0 | -0.6 | -8.7
CC1=Nc2ccc(C)cc2/C1=C/c1c(N)n2oc(C)cc2nc1=O | -12.7 | / | 45.6*! | i | 0.9 | 15.8 | -5.2
COc1cc2sc3cc(NCc4ccc(C)o4)ccc3c(=O)c2cc1OC | -38.9 | 10.3 | -3.7 | -1.4 | -4.4 | / | /
COc1ccccc1NC(=O)c1cc2c(CO)cnc(C)c2oc1=Nc1ccc(OC)c(OC)c1 | -0.6 | 5.4 | -7.6 | i | -0.6 | / | /
SMILES | PrP UTR inh | SSB-PriA inh | PrPC surface inh | BH1578 lux ind | FadD28 FP inh | PrPC TRFRET cf | LD9 cytotox
Cc1cc(N2CCCC2=O)cc(C)c1S(=O)(=O)NCCOc1ccc(C(C)(C)C)cc1 | -3.0 | -1.5 | 32.0* | i | -1.2 | 29.3* | 8.3
CCOC(=O)c1c(C)n(CC)c2c1cc(O)c1ccccc12 | -19.5 | 9.3 | 24.7* | 1.5 | -1.1 | 11.2 | -3.5
O=C(Nc1ccc2nc3n(c(=O)c2c1)CCCCC3)c1c(F)ccc([N+](=O)[O-])c1F | -11.0 | 7.3 | 26.1* | -0.3 | -3.4 | 28.2* | 95.8*
Cc1ccc2[nH]c3c(=S)nc[nH]c3c2c1 | -46.3 | -17.6 | 129.1* | -0.3 | -3.3 | 147.3* | 3.5
COCCCN1C(=O)C(=O)/C(=C(/O)c2ccc(OCC(C)C)cc2C)C1c1cccnc1 (stereo unspecified) | -25.7 | / | 25.7* | -6.7 | -3.0 | 36.4* | -7.7
CC(C)c1nc(SCC(=O)Nc2ccc(N(C)C)cc2)c2ccccc2n1 | -37.7 | 2.2 | 79.0* | 0.9 | -1.5 | 93.3* | -5.1
NC(=O)c1c(NC(=O)c2ccc([N+](=O)[O-])o2)sc2c1CCCC2 | 16.9 | -3.8 | -1.8 | i | -0.5 | / | /
O=C(Nc1ccccn1)C(=O)Nc1ccccn1 | -62.8 | -2.0 | 9.2 | -0.2 | -4.2 | / | /
CCOC(=O)c1sc(NC(=S)NC(=O)C2CCCC2)cc1C | -3.0 | 4.0 | 25.9* | 0.3 | -0.2 | 56.3* | -5.9
Fc1cccc(Cc2c(-c3ccco3)nc3ccc(Br)cn23)c1 | / | / | 50.8* | / | -5.6 | 70.2* | -0.4
CCCCn1c(=N)n(CC(=O)c2ccc(Br)s2)c2ccccc21 | -33.3 | -7.8 | 36.8* | -0.4 | -5.3 | 83.3* | 27.9*
Cc1ccc(/C=C(\NC(=O)c2ccccc2)C(=O)NC(Cc2ccccc2)C(=O)O)cc1 (stereo unspecified) | 0.1 | -12.4 | -0.9 | i | -1.3 | / | /
COc1cccc(CNCCc2c[nH]c3ccccc23)c1OCc1ccc(F)cc1 | 1.4 | 28.0 | -1.2 | -0.2 | -1.5 | / | /
O=C(NCCC(O)C1CC1)c1cccc2ccccc12 (stereo unspecified) | / | -12.0 | / | / | / | / | /
COc1ccc(CC(N)c2csc(Nc3ncccn3)n2)cc1 (stereo unspecified) | / | / | 37.9* | -0.7 | -2.1 | 37.5* | 2.9
CCC(C)n1c(-c2cccc(S(=O)(=O)N3CCOCC3)c2)n[nH]c1=S (stereo unspecified) | -14.6 | 4.2 | -4.3 | -5.0 | -2.9 | / | /
CC(O)C12CC3CC(CC(C3)C1)C2 (stereo unspecified) | / | 19.0 | / | / | / | / | /
COc1ccc(C(=O)N/N=C(\c2ccccc2)c2ccccn2)cc1 | 31.2 | / | 27.7* | -2.7 | 2.1 | 26.2* | 38.7*

Compound activity as filed in PubChem.
